Values without a mark were called inactive. Inconclusive results are not listed. A call without a number means that no potency is given here. Active and inactive are the calls of the source. The call rests on the fitted dose curve; in most records, active means well fitted curve in the direction sought with a large enough effect; inconclusive means small, poorly fitted or top-dose-only effect, or another doubt; inactive means no such curve, though single readings can be large; an effect the other way counts as inactive or inconclusive.
Columns and labels:
[1] = Primary qHTS for inhibitors of nuclear receptor binding SET domain protein 2 (NSD2) in an RCH-ACV wild type WT cells (2C) (AID 1645877); conditions: RCH-ACV (leukaemia line) NSD2 WT (2C) viability, CellTiter-Glo, 72 h; series mostly up to 44.9 µM; further: nearly all actives have a fitted effect of over 70% in size; further: potency means the concentration at half of the fitted maximal effect
[2] = biological target: Glutathione peroxidase 1 (Homo sapiens) (UniProt P07203); assay: Primary qHTS Assay for Inhibitors of Recombinant Selenoprotein Glutathione Peroxidase 1 (GPX1) (AID 1845191); conditions: recombinant GPX1, GR-coupled NADPH fluorescence, 15 min; series mostly up to 48.8 µM; further: nearly all actives have a fitted effect of over 65% in size
Chain of Glutathione peroxidase 1 (Homo sapiens) (P07203 whole entry, looked up): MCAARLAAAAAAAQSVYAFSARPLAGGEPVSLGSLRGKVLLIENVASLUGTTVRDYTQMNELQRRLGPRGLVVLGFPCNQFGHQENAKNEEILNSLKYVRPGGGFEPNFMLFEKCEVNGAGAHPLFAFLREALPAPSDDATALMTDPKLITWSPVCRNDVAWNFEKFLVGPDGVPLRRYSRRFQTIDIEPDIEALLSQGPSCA
Procedure, shortened: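 Recombinant GPX1 (10 nM final) was preincubated with compound for 30 min at room temperature, then reacted with 1 mM GSH, 0.5 mM CHP, 0.5 mM NADPH and 100 nM glutathione reductase; NADPH fluorescence (340/450 nm) was read at 0 and 15 min.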

[3] = biological target: Phospholipid hydroperoxide glutathione peroxidase GPX4 (Homo sapiens) (UniProt P36969); assay: Primary qHTS Assay for Inhibitors of Recombinant Selenoprotein Glutathione Peroxidase 4 (GPX4) (AID 1845192); conditions: recombinant GPX4, GR-coupled NADPH fluorescence, 15 min; series mostly up to 50 µM; further: nearly all actives have a fitted effect of over 65% in size
Chain of Phospholipid hydroperoxide glutathione peroxidase GPX4 (Homo sapiens) (P36969 whole entry, looked up): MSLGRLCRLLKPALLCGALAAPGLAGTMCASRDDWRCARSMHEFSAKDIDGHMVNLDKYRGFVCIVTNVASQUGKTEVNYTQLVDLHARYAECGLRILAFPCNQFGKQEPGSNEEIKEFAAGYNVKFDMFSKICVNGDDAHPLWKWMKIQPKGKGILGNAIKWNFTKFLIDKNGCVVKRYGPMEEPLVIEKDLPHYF
Procedure, shortened: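 GR-coupled readout: 100 nM GR, 1 mM GSH, 0.5 mM NADPH; NADPH fluorescence (ex 340/em 450 nm) read at t=0 and after 15 min RT. GPX4 200 nM, preincubated 30 min with compound; substrate 0.5 mM CHP.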

[4] = biological target: Luciferin 4-monooxygenase (Photinus pyralis) (UniProt P08659); assay: Primary firefly luciferase (FLuc) qHTS assay for identification of artifact compounds. (AID 1845220); conditions: purified firefly luciferase, luminescence, 5 min; series mostly up to 54.1 µM; further: nearly all actives have a fitted effect of over 60% in size
Procedure, shortened: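 In this counter-screen for luciferase artifacts, test compounds met substrate (10 uM each luciferin and ATP) before 10 nM enzyme started the reaction. Light output was measured 5 min later.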

[5] = Primary fluorescence-based thiol-reactive (MSTI) qHTS assay for identification of artifact compounds. (AID 1845221); conditions: MSTI thiol-reactivity probe, 1 h; series mostly up to 53.8 µM; further: nearly all actives have a fitted effect of over 65% in size; further: potency means the concentration at half of the fitted maximal effect;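 on activity change, negative = thiol reactive: thiol-reactive compounds lower the probe fluorescence signal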
Procedure, shortened: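 Thiol-reactive compounds detected by quenching of 4 uM MSTI fluorescence (525/598 nm) after 1 h room-temperature dark incubation in PBS pH 7.4, 2% DMSO. qHTS titration; percent inhibition Hill-fitted against Acetyl-MSTI/MSTI controls.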

[6] = system: Nanoluciferase (engineered Oplophorus gracilirostris luciferase); assay: Primary Nanoluciferase (NLuc) qHTS assay for identification of artifact compounds. (AID 1845222); conditions: NLuc-conditioned medium, Nano-Glo luminescence, 5 min; series mostly up to 54.1 µM;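 further: NLuc secreted into diluted conditioned medium of S16 cells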
Procedure, shortened: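 Using secreted nanoluciferase in S16 culture medium (0.22 um filtered, 1:55 dilution), compounds were preincubated 15 min at RT. Signal was generated with Nano-Glo reagent (1:100) over 5 min.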

[7] = Primary redox qHTS assay for identification of artifact compounds. (AID 1845223); conditions: Amplex Red/HRP redox cycling with DTT, fluorescence; series mostly up to 53.8 µM
Procedure, shortened: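 Amplex Red (25 uM) and HRP (250 mU/mL) in HBSS, with compounds for 15 min, then 250 uM DTT for 30 min, room temperature, dark. Fluorescence 525/598 nm read; normalized to DMSO and 10 uM DA3003; Hill fit.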

| Structure (SMILES) | Potency [1] | Potency [2] | Potency [3] | Potency [4] | Potency [5] | Potency [6] | Potency [7] | activity change, negative = cell killing [1] | outcome [4] | activity change, negative = thiol reactive [5] | activity, negative = inhibition [6] | redox activity (% of DA3003) [7] |
| --- | --- | --- | --- | --- | --- | --- | --- | --- | --- | --- | --- | --- |
| CC(=O)O[C@@H]1[C@@H](OC(=O)/C=C/c2ccccc2)[C@@H](OC(C)=O)[C@H](O[C@H]2[C@@H]3C=CO[C@@H](O[C@@H]4O[C@H](CO)[C@@H](O)[C@H](O)[C@H]4O)[C@@H]3[C@@]3(CO)O[C@@H]23)O[C@H]1C | inactive | inactive | inactive | inactive | inactive | inactive | inactive | – | – | – | – | – |
| CN(C)CCn1cc(S(=O)(=O)c2cccc(F)c2)c2cccnc21 | inactive | inactive | inactive | inactive | inactive | inactive | inactive | – | – | – | – | – |
| C=CC(C)(O)CC[C@H]1C(=C)CCC2[C@](C)(C(=O)O)CCC[C@@]21C (some centres undefined) | inactive | inactive | inactive | inactive | inactive | inactive | inactive | – | – | – | – | – |
| C[C@@H]([C@@H](O)c1ccc(O)cc1)N1CCC(O)(c2ccccc2)CC1 | inactive | inactive | inactive | inactive | inactive | inactive | inactive | – | – | – | – | – |
| COc1ccc(F)cc1-c1cc(NC(=O)[C@@H]2CCCNC2)ncc1Cl | 0.0649 µM (active) | inactive | inactive | inactive | inactive | inactive | inactive | – | – | – | – | – |
| CCCCC1CCN(CCCC(=O)c2ccccc2C)CC1 | 16.3 µM (active) | inactive | inactive | inactive | inactive | inactive | inactive | – | – | – | – | – |
| COC(=O)C1(C)c2[nH]c3ccccc3c2CCN1C(=O)CCl (centres undefined) | 2.58 µM (active) | inactive | inactive | inactive | inactive | inactive | inactive | – | – | – | – | – |
| CC(=O)/C=C/[C@H]1[C@](C)(O)[C@@H](O)[C@H](OC(C)=O)C2C(C)(C)CCC[C@@]21C (some centres undefined) | inactive | inactive | inactive | inactive | inactive | inactive | inactive | – | – | – | – | – |
| CC(=O)OC1C(c2ccccc2)CCC(c2ccccc2)C1OC(C)=O (centres undefined) | inactive | inactive | inactive | inactive | inactive | inactive | inactive | – | – | – | – | – |
| CCCCCCOc1cc2c(cc1N(C)c1ncc(C(=O)O)cn1)C(C)(C)CCC2(C)C | inactive | inactive | inactive | inactive | inactive | inactive | inactive | – | – | – | – | – |
| COC(=O)C12CCC(C)C(C)C1C1=CCC3C4(C)CCC(OC(C)=O)C(C)(C)C4CCC3(C)C1(C)CC2 (centres undefined) | inactive | inactive | inactive | inactive | inactive | inactive | inactive | – | – | – | – | – |
| O=C(Nc1ccccc1)N1CCN(Cc2ccc3ccccc3n2)CC1 | inactive | inactive | inactive | inactive | inactive | inactive | inactive | – | – | – | – | – |
| C[C@@H]1O[C@@H](O[C@H]2[C@H](O[C@H]3[C@H](O[C@H]4CC[C@@]5(C)C(CC[C@]6(C)C5CC=C5[C@@H]7CC(C)(C)C[C@@H](O)[C@]7(C)CC[C@]56C)[C@@]4(C)CO)O[C@H](C(=O)O)[C@@H](O)[C@@H]3O)OC[C@H](O)[C@@H]2O)[C@H](O)[C@H](O)[C@H]1O (some centres undefined) | – | inactive | inactive | – | – | – | – | -3.15% [at 9.23 µM] | inactive [at 11.6 µM] | 129% [at 11.5 µM] | -0.768% [at 11.6 µM] | 17.9% [at 11.5 µM] |
| C[C@@H]1O[C@@H](O[C@H]2[C@@H]3C=CO[C@@H](O[C@@H]4O[C@H](CO)[C@@H](O)[C@H](O)[C@H]4O)[C@@H]3[C@@]3(CO)O[C@@H]23)[C@H](OC(=O)/C=C/c2ccc(O)c(O)c2)[C@H](O)[C@H]1O | inactive | inactive | inactive | inactive | 0.793 µM (active) | inactive | inactive | – | – | – | – | – |
| COC(=O)CC(O)C1OC(c2ccccc2)C(O)C1O (centres undefined) | inactive | inactive | inactive | inactive | 8.44 µM (active) | inactive | inactive | – | – | – | – | – |
| N#Cc1c(Oc2ccc(F)c(NC(=O)Cc3cccc(C(F)(F)F)c3)c2)ccc2nc(NC(=O)C3CC3)sc12 | 1.15 µM (active) | inactive | inactive | inactive | inactive | inactive | inactive | – | – | – | – | – |
| Cc1ccc(C)c(OCCn2cc(C(=O)O)c3ccccc32)c1 | inactive | inactive | inactive | inactive | inactive | inactive | inactive | – | – | – | – | – |

Reference: PubChem BioAssay (NCATS)
